# Assay results published in PubChem BioAssay (NCI).
# Compounds without any hit were thinned out: in the full panel of roughly 83,000, 20% have a hit.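 For each line, cells grew in 96-well plates with the test compound present at a single concentration for 48 hours.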 Unmarked numbers belong to inactive results. Active and inactive are the calls of the source. How the source made its calls: active means growth percent below 10; inactive means the rest.
# How the values were obtained:
# Assay in all cases: NCI-60 one-dose screen, 48 h (100 = growth as untreated, 0 = no growth, -100 = all killed)
# Conditions in all cases: 10 µM unless noted
# NCI-H23 lung = system: NCI-H23 lung
# NCI-H226 lung = system: NCI-H226 lung
# NCI-H322M lung = system: NCI-H322M lung
# HOP-62 NSCLC = system: HOP-62 NSCLC
# NCI-H460 lung = system: NCI-H460 lung
# HOP-92 NSCLC = system: HOP-92 NSCLC
# NCI-H522 lung = system: NCI-H522 lung
# A549/ATCC NSCLC = system: A549/ATCC NSCLC
# 786-0 renal = system: 786-0 renal
# COLO 205 colon = system: COLO 205 colon
# DU-145 prostate = system: DU-145 prostate
# MALME-3M melanoma = system: MALME-3M melanoma
# MDA-MB-231 breast = system: MDA-MB-231 breast
# RXF 393 renal = system: RXF 393 renal
# SF-268 CNS = system: SF-268 CNS
# SF-295 CNS = system: SF-295 CNS
# SF-539 CNS = system: SF-539 CNS
# UACC-257 melanoma = system: UACC-257 melanoma
# M14 melanoma = system: M14 melanoma
# K-562 leukemia = system: K-562 leukemia
Compound,growth (NCI-H23 lung),growth (NCI-H226 lung),growth (NCI-H322M lung),growth (HOP-62 NSCLC),growth (NCI-H460 lung),growth (HOP-92 NSCLC),growth (NCI-H522 lung),growth (A549/ATCC NSCLC),growth (786-0 renal),growth (COLO 205 colon),growth (DU-145 prostate),growth (MALME-3M melanoma),growth (MDA-MB-231 breast),growth (RXF 393 renal),growth (SF-268 CNS),growth (SF-295 CNS),growth (SF-539 CNS),growth (UACC-257 melanoma),growth (M14 melanoma),growth (K-562 leukemia)
Cc1cc(CC(=O)NCCO)n(CCO)c(=O)c1,101%,105%,103%,91%,103%,115%,93.8%,94.1%,108%,104%,110%,115%,109%,110%,101%,104%,107%,93%,103%,–
Cc1c(Cl)cccc1N=C=S,85%,101%,95.4%,88.5%,101%,69.6%,86.8%,90.4%,101%,117%,112%,99%,130%,91.9%,107%,93.9%,90.2%,92.7%,90.6%,–
COc1ccc(Br)c2c1C(=O)CC2,109%,100%,159%,116%,110%,94.5%,43.1%,122%,113%,114%,127%,113%,106%,–,91.3%,111%,106%,119%,110%,–
C/C(O)=C(/C=N\C(=S)Nc1ccc(S(=O)(=O)Nc2nccs2)cc1)C(=O)Nc1ccccc1C,94.6%,73.2%,99.7%,96.1%,102%,87.5%,91.6%,92.6%,96.7%,104%,–,108%,87%,97.7%,88.8%,104%,95.9%,109%,100%,93.7%
CCOC(=O)/C(O)=C(\C=N\C(=S)Nc1ccc(Cl)c(Cl)c1)C(=O)OCC,87.3%,75.2%,106%,94.3%,106%,95.5%,71.4%,101%,115%,92.9%,–,89.3%,94.3%,97.9%,104%,105%,73.9%,98.6%,93.2%,92.7%
Cc1cc(Cl)cc(Cc2cc(Cl)cc(C)c2O)c1O,0.327% (active),92.3%,18.1%,56.8%,6.76% (active),-33% (active),-7.46% (active),29%,14.9%,101%,30.5%,-7.41% (active),1.11% (active),56.9%,15%,22.6%,12.7%,8.59% (active),14.2%,–
CC(=O)Nc1ccc(/C=C2\SC(=S)N(/C=C(\C(C)=O)C(N)=O)C2=O)cc1,97.5%,86.2%,102%,82.5%,99.4%,68.2%,84.2%,84.9%,88.1%,92.1%,106%,87.8%,98.9%,93%,96.2%,93.6%,92.5%,87.8%,81%,–
CCOP(=O)(OCC)/C(=C\N1C(=O)CC(=O)NC1=S)C(=O)OC,97.9%,95.7%,107%,88%,103%,107%,104%,99.7%,108%,99.5%,–,102%,93.6%,103%,101%,102%,109%,101%,99.2%,103%
N#C/C(=C\c1ccc(C#N)cc1)C(=O)c1ccccc1,86.8%,95.5%,97.4%,103%,116%,86.3%,91.4%,98.4%,94.2%,123%,107%,109%,104%,–,104%,107%,96.8%,97.7%,95.7%,–
COc1cc(OC)c(NC(=O)C(Sc2nc(C)cc(C)c2C#N)c2ccccc2)cc1Cl (stereo unspecified),96.6%,102%,106%,65.5%,110%,80.9%,82.1%,92.6%,73.6%,104%,102%,–,106%,73.5%,85.9%,–,83.8%,114%,97.1%,105%
CCOP(=O)(NC(c1ccccc1)c1ccccc1)OCC,108%,103%,99%,95.5%,107%,89.7%,113%,106%,102%,100%,–,89.7%,106%,113%,104%,102%,115%,97.8%,105%,114%
O=S(Cc1ccccc1)/C(=C/NC(=S)Nc1cc(Cl)ccc1Cl)c1ccccc1 (stereo unspecified),97.1%,101%,93.7%,92.8%,107%,101%,85%,96.8%,102%,109%,106%,–,100%,103%,93.1%,103%,115%,99.5%,96.8%,–
Cn1c(=O)c2nc3c(=O)n(C)c(=O)n(C)c3nc2n(C)c1=O,95.1%,107%,101%,93%,102%,127%,93.8%,126%,91.2%,126%,117%,120%,109%,–,108%,107%,91.7%,–,97%,–
NNC(=O)CCCCl,97.7%,98.7%,107%,107%,111%,137%,104%,100%,108%,118%,108%,–,104%,96.6%,102%,102%,106%,105%,100%,105%
CCCCCC/C=C\CCCCCCCCCc1cc(O)cc(OC)c1O,11.2%,24.2%,4.07% (active),21.8%,8.62% (active),-45% (active),-76.8% (active),16.8%,10.6%,-65.3% (active),26%,–,-43.1% (active),22.7%,9.15% (active),2.68% (active),-58.3% (active),-4.96% (active),27.3%,7.81% (active)
S=CN1CCCCC1,105%,98.1%,102%,108%,109%,103%,109%,91.8%,102%,121%,106%,–,108%,102%,96.7%,96%,97.4%,91.8%,106%,101%
C/C(O)=C(/C=N/C(=S)Nc1ccccc1)C(=O)Nc1ccccc1C,103%,95.8%,104%,99.4%,106%,92.6%,94.5%,97.3%,102%,110%,–,89.1%,99.7%,104%,97.9%,105%,101%,91.2%,100%,100%
C=C1C(=O)C2CCN1CC2,102%,101%,99.5%,101%,104%,104%,-53.8% (active),97%,96.2%,102%,103%,–,125%,89.6%,102%,96.1%,102%,108%,92.3%,57.3%
